hDAT+cocaine: human DAT dopamine uptake with cocaine, either direction; LLC-PK1 hDAT cells, [14C]-dopamine uptake with cocaine IC80; actives deviate in either direction; B-score at 10 µM; actives 1.3% (n = 110,000); AID 449768;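 active means Z score or B-score, a plate-position-corrected score, falls beyond the plate's 99.7% confidence bounds, in either direction; inactive means both scores lie inside the 99.7% bounds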
Cav32 inh: inhibitors of human Cav3.2 T-type calcium channel; O95180; Cav3.2-expressing cells, Fluo-4 calcium fluorescence FDSS; active compounds read low; B-score at 10 µM; actives 4% (n = 100,000); AID 449739;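 active means single-dose well whose peak fluorescence ratio is a statistical outlier from its plate by either plate-standardised score or position-corrected B-score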
PostGolgi yeast: growth inhibition of a yeast mutant, post-Golgi transport screen; post-Golgi transport phenotypic cell assay; inhibition, % at 10 µM; actives 0.9% (n = 98,000); AID 739;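 further: yeast cells grown in 1536-well plates; yeast grown about 18 h at 30C before absorbance read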
PostGolgi ctrl: inhibits growth of the yeast control strain | actives 5% (n = 98,000) | inhibition, % at 10 µM | efflux-deficient yeast background strain, growth absorbance A615, 16 h
PLAP activator: human PLAP activation; P05187; purified PLAP enzyme, luminescent substrate read-out; active compounds read high; activation fold at 20 µM; actives 1.2% (n = 96,000); in the data active means activation fold above about 2
Target sequence (P05187 whole entry, looked up): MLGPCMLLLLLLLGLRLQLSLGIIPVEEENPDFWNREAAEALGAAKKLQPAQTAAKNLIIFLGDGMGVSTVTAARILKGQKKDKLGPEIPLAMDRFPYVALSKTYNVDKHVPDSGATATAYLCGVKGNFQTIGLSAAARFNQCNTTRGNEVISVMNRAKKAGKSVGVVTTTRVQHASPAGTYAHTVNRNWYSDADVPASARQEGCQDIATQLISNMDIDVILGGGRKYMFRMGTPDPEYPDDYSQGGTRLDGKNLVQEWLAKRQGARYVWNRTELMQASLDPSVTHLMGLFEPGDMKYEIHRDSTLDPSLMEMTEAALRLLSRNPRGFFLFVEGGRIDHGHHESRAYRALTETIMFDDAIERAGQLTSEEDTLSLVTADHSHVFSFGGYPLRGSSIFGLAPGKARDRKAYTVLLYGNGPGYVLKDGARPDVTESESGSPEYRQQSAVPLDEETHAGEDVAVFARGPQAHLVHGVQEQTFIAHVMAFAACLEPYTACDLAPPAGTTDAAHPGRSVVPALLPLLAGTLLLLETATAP
Numbers stand for hits; i = inactive; nt = no result shown. Sampled rows, rich in hits. Any-hit rate of the full collection: about 9.6%. Unless noted, no stated cut-off is given here; in the data, active means inhibition above about 30%; inactive means the rest.

SMILES	hDAT+cocaine	Cav32 inh	PostGolgi yeast	PostGolgi ctrl	PLAP activator
O=C(CN1CCCCC1)Nc1ccc(S(=O)(=O)N2CCCCCC2)cc1	i	i	i	i	i
CCCn1c(NC(=O)c2ccc(C)cc2)nc2ccccc21	i	i	i	i	i
Cc1ccc(C(=O)CC(=O)c2cc(Cl)ccc2O)cc1	i	i	i	33	i
CCc1nc2scc(-c3cccs3)c2c(=O)o1	i	i	nt	nt	nt
CC(=O)Nc1ccc(/C(C)=N/NS(=O)(=O)c2ccc(C)cc2)cc1	nt	nt	i	i	i
Cc1ccc(Nc2cc(C)nn2-c2nc(C)cc(C)n2)cc1	i	i	i	39	i
CC1=CC(C)(C)N2C(=O)C3(N=C(N)NC(Nc4ccccc4)=N3)c3cc(C)cc1c32 (stereo not given)	i	-3.7	i	i	2.1
Cc1ccc(-c2nnn(CC(=O)N(c3ccc(F)cc3)C(C(=O)NC(C)(C)C)c3ccco3)n2)o1 (stereo not given)	i	i	nt	nt	nt
O=C(Cn1c(=O)c2c(ncn2C2CCCC2)n(Cc2ccccc2)c1=O)N1CCc2ccccc21	i	-4.4	i	i	i
O=C(CSc1nnc(-c2ccccc2Cl)o1)N1CCCCC1	i	-4.2	i	i	i
Fc1ccc(CNC(=S)Nc2ccc(Cl)cc2)cc1	i	-4.3	i	i	i
O=c1[nH]c(=O)n(C2CCCCCC2)c(O)c1C=NCc1ccc(F)cc1	i	-6.7	i	50	i
CC1=C(C(=O)Nc2ccccn2)C(c2cccnc2)n2nnnc2N1 (stereo not given)	i	i	i	i	i
CN(C)S(=O)(=O)N1CCN(S(=O)(=O)c2ccccc2)CC1	i	i	i	i	i
CCOc1nc(NCc2ccco2)nc(Nc2ccc(OC)cc2)n1	i	i	i	i	i
c1csc(C(c2nnnn2C2CCCC2)N2CCOCC2)c1 (stereo not given)	i	i	i	i	i
CCn1c(SCc2ccc(F)cc2)nnc1C1CCN(S(=O)(=O)c2ccc(OC)cc2)CC1	i	i	i	i	i
COc1ccc(Nc2nc(N)nc(CSc3nnc(N)s3)n2)cc1	i	i	32.4	i	i
Cc1ccc(S(=O)(=O)N2CCCC2)cc1S(=O)(=O)N1CCCC1	i	i	i	i	i
CCCCNS(=O)(=O)c1ccc2nc(SCC(=O)Nc3sccc3C#N)[nH]c2c1	i	-3.5	i	i	i
CCCN1Cc2cccc(C(=O)Nc3ccc4c(c3)OCO4)c2C1=O	nt	nt	i	i	i
Cc1ccc2[nH]c3c(c2c1)CN(C(=O)CN1c2ccc(F)cc2CCC1C)CC3 (stereo not given)	i	i	i	32	i
Cc1nc(SCc2c(F)cccc2Cl)n[nH]1	i	i	i	i	i
c1ccc2c(c1)nc(N1CCOCC1)c1c3ccccc3[nH]c21	i	i	i	i	i
CN(Cc1ccccc1)C(=O)Cn1c(=O)oc2cc(S(=O)(=O)N3CCCC3)ccc21	i	i	i	35	i
SMILES	hDAT+cocaine	Cav32 inh	PostGolgi yeast	PostGolgi ctrl	PLAP activator
COC(=O)c1ccc(OCC(=O)Nc2nn(-c3ccccc3)nc2C(N)=O)cc1	i	i	i	i	i
C/C(=N/NS(=O)(=O)c1ccc(Br)cc1)c1ccc(NC(=O)c2ccc(C)o2)cc1	i	i	i	41	i
O=C(CSc1nnc(CNc2ccc(F)cc2)o1)N1CCCc2ccccc21	i	-5.3	i	i	i
CC(C)(C)c1ccccc1OCC(=O)Nc1ncn[nH]1	i	i	i	i	2
Cc1ccc(CNC(=O)CSc2c3c(nc4cc(Cl)ccc24)CCCC3)o1	i	i	i	i	i
COc1ccc(S(=O)(=O)N2CCN(Cc3ccc4c(c3)OCO4)CC2)c2ccccc12	i	i	i	35	i
CC(=O)Nc1cc(C(C)(C)C)c(O)c(C(C)(C)C)c1	i	i	i	33	i
Cc1ccc(C(=O)Nc2nc(=O)n(C(=O)c3ccccc3C)s2)cc1	i	-7.4	i	i	i
COc1ccc(-n2c(SCC(=O)Nc3nccs3)nnc2-c2ccoc2C)cc1	i	i	i	i	i
CCn1c(CNC(=O)Cc2ccc(OC)cc2)nnc1SCC(=O)Nc1nccs1	i	i	i	i	i
CC(=O)c1cccc(NC(=O)N2CCC(c3nnc(SCC(N)=O)n3C)CC2)c1	i	i	i	i	i
Cc1ccc(NC(=O)C(=O)NNC(=O)c2ccccc2C)cc1Cl	nt	nt	i	i	i
CN(C)c1ncc(S(=O)(=O)c2ccccc2)c(-c2ccc(Cl)cc2Cl)n1	nt	nt	i	i	i
O=C(NC(=S)Nc1ccc(Oc2ccccc2)cc1)c1ccc(Cl)cc1	2.6	i	i	i	i
COc1ccc(CCCc2nnc(SCC(=O)Nc3nccs3)n2C)cc1C	i	i	i	45.0	i
C=CCSc1nnc2c(n1)OC(c1c(C)[nH]n(-c3ccccc3)c1=O)Nc1ccccc1-2 (stereo not given)	i	i	i	40.2	i
CCOc1cccc(SCc2noc(C(=O)NCC3CCCO3)c2C(=O)O)c1 (stereo not given)	i	i	i	i	i
COc1ccc(/C=N/Nc2nc3ccccc3o2)cc1O	i	i	i	i	2.1
CCN1CCN(Cc2ccccc2NC(=O)Nc2ccc(C)cc2)CC1	i	i	i	35	i
COc1ccc(Br)cc1/C=N/NC(=O)c1nc(-c2ccccc2)n2c1CCCCC2	i	i	i	36	i
c1ccc(CCNc2ncnc3scc(C4COc5ccccc5O4)c23)cc1 (stereo not given)	i	i	i	43	i
CC(C)(NC(=O)N1CCCC1)c1cccc(C(C)(C)NC(=O)N2CCCC2)c1	i	i	i	i	i
O=C(O)CCCCC1SCC2NC(=O)NC21 (stereo not given)	i	i	i	i	i
COc1cc2c(cc1OC)CN(C(=O)CC1CC3CCC1C3)CC2 (stereo not given)	i	i	i	i	i
COc1nc(C)nc(Cl)c1NC1=NCCN1	i	i	nt	nt	nt
SMILES	hDAT+cocaine	Cav32 inh	PostGolgi yeast	PostGolgi ctrl	PLAP activator
Cc1sc(NC(=O)c2ccco2)c(CN2CCC(C)CC2)c1C	i	-5.2	i	i	i
COc1ccc(F)cc1S(=O)(=O)N1CCN(Cc2ccc3c(c2)OCO3)CC1	i	nt	i	i	i
Cc1nc(-c2ccc(O)c(O)c2)cs1	i	i	i	i	i
O=C(Cc1cnn(-c2ccccc2)c1)c1ccc(O)c(O)c1O	i	i	i	i	2
O=C(Cn1cnc2ccccc2c1=O)N(Cc1ccco1)c1ccc(O)cc1	i	i	i	i	i
COc1cccc(NC(=O)CCc2nc(-c3ccccc3F)no2)c1	i	i	i	i	i
CC1CCc2cccc3c2N1c1cc(C#N)c(C#N)cc1O3 (stereo not given)	i	-3.6	i	i	i
CCc1nc(SCCO)c2oc3ccccc3c2n1	i	i	i	i	i
CCCCNc1ncnc2c1cnn2-c1ccc(Cl)cc1	i	i	i	35	i
CCc1nc(SCC(=O)N2CCN(c3ccccc3)CC2)c2oc3ccccc3c2n1	i	i	i	33	i
CCOc1ccc(N(CC(=O)Nc2ccc(C)c(C)c2)S(=O)(=O)c2c(C)noc2C)cc1	i	-4.9	i	i	nt
CCOc1cc(-c2c(C#N)c(N)nc3c2CCCC3C)ccc1O (stereo not given)	i	i	i	38	i

Screening data as filed in PubChem.
